Screens as filed in PubChem.
Sampled rows, rich in hits. Any-hit rate of the full collection: about 3.4%.
GAA850 FXN act = activators of GAA850 frataxin (FXN) promoter. HEK293 lucGAA850 FXN promoter luciferase reporter, 24 h; percent of 10 µM SAHA response. activation, % at 6 µM. 0.56% of 360,000 active. AID 540364;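 active = activation above the average of all compounds screened plus 3 SD, cutoff fixed separately per campaign, cut at about 7.5% in these data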;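 also: 0% = DMSO wells and 100% = 10 µM SAHA wells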
Gli-Sufu block = antagonists of Gli-Sufu signaling. Sufu-KO-LIGHT fibroblasts, Gli luciferase reporter luminescence. inhibition, % at 5 µM. 0.74% of 340,000 active. AID 588413;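 active = inhibition above about 55%, limit read from the data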;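 also: 0% = DMSO-treated cells and 100% = wells with medium but no cells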
COUP-TFII inh = inhibitors of human COUP-TFII (NR2F2); HEK293T NGFI-A luciferase reporter, luminescence; inhibition, % at 8.6 µM; 0.7% of 370,000 active; AID 686940;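 active = inhibition above a per-plate cutoff, mean inhibition of test wells between control levels plus 3 SD, cut at about 38% in these data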;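 also: cells cotransfected with COUP-TFII expression vector driving the NGFI-A reporter; 0% = median of COUP-TF2 test wells and 100% = reporter-only cells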
H9c2 protect = protects H9c2 cardiomyocytes from peroxide injury. H2O2 injury protection, ATPLite, 2 h. protection from H2O2 cell death, % at 20 µM. 0.63% of 360,000 active. AID 588492;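 active = compounds giving at least 50% protection of heart cells from peroxide-induced death in the single-dose screen, raw or plate-pattern-corrected value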;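 also: 0% = DMSO wells with peroxide and 100% = DMSO wells without peroxide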
GalR3 antagonist = antagonists of human GalR3 | HEK293 GalR3-CNG cAMP membrane potential fluorescence; galR3 body fused to GalR1 C-terminus | inhibition, % at 3 µM | 0.44% of 360,000 active | AID 651719;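 active = inhibition above the screen-wide average plus 3 SD, cut at about 13% in these data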;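 also: forskolin and galanin both at EC90 stimulate the cells; cAMP rise reported by CNG channel membrane potential dye signal; 0% = forskolin plus galanin with DMSO and 100% = forskolin alone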
Target sequence (O60755 1-299 limits assumed): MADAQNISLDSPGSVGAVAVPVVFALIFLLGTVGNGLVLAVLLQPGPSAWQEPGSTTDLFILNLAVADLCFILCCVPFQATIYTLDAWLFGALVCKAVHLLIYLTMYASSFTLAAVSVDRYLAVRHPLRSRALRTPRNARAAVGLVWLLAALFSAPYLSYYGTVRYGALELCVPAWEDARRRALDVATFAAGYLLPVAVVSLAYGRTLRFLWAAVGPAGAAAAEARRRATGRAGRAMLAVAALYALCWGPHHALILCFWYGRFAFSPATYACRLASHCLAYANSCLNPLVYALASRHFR
SMARCA2 act = activators of SMARCA2 function; MG213 cells, MMTV-luciferase reporter, dexamethasone, overnight; activation, % at 9.1 µM; 1% of 370,000 active; in the data active = activation above about 7.8%;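 also: 0% = vehicle wells and 100% = reference activator wells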
Gal4-VP16 ctr = inhibits VP16 reporter, flagging COUP-TFII antagonist hits. 25% of 2,500 active. shares compounds with COUP-TFII inh. inhibition, % at 8.5 µM. HEK293 Gal4-VP16 luciferase reporter, luminescence; in the data active = inhibition above about 13%
COUP-TFII conf = COUP-TFII (NR2F2) inhibition, confirmation assay. HEK293 NGFI-A luciferase reporter, luminescence. inhibition, % at 8.5 µM. AID 687008. shares compounds with COUP-TFII inh. 45% of 2,500 active;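 active = mean inhibition over three repeats above a set limit taken from the earlier primary screen, cut at about 38% in these data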;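 also: 100% = cells given the luciferase reporter alone without the COUP-TF2 vector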
Starred values were filed as active, the others as inactive; x = not tested or not shown.

SMILES	GAA850 FXN act	Gli-Sufu block	COUP-TFII inh	H9c2 protect	GalR3 antagonist	SMARCA2 act	Gal4-VP16 ctr	COUP-TFII conf
COc1ccc([C@H]2CC(=O)C=C(c3ccc(Oc4ccccc4)cc3)C2)cc1OC	0	16	44*	-9	7	-3	-5	12
Cc1ccc(C(=O)Nc2sc(C)c(-c3ccccc3)c2C(N)=O)cc1[N+](=O)[O-]	-11	66*	56*	-10	-4	-6	27*	84*
CCc1ccc(C(=O)OCC(=O)c2c(N)n(CC(C)C)c(=O)n(C)c2=O)cc1	1	36	47*	-18	-11	-4	7	19
COc1cc2c(cc1OC)C(c1ccc(-c3ccc(Cl)c(Cl)c3)o1)=NCC2	-7	18	51*	-15	-1	-2	9	46*
COc1ccc(CNC(=O)c2sc(=O)n(Cc3ccc(S(=O)(=O)N(C)C)cc3)c2C)cc1	0	x	45*	-8	-2	-2	8	16
O=C(NCc1ccc(F)c(F)c1)c1cccc2c(-c3cccnc3)coc12	1	x	23	-4	0	-3	x	x
CC1CCCN(c2nc(NCc3ccco3)nc(N)c2[N+](=O)[O-])C1 (centres undefined)	5	7	41*	-6	0	-7	1	4
COc1cc(CN(C(=S)NCC(=O)N2CCCC2)C2CCCC2)cc(OC)c1OC	0	2	9	-2	7	1	x	x
CN1CCN(c2ccc3c(c2)Oc2ccccc2CN(Cc2cn(Cc4ccc(F)cc4)nn2)S3(=O)=O)CC1	x	x	-16	x	x	0	x	x
NS(=O)(=O)c1ccc(NC(=O)c2ccc(S(=O)(=O)N3CCc4ccccc43)cc2)cc1	4	2	14	-8	-5	-2	x	x
CCC(=O)N(c1ccccc1)C1CCN(C(=O)C(Cc2ccccc2)NC(C)=O)CC1 (centres undefined)	x	x	-13	x	x	-3	x	x
COc1ccc2cc(CN(CCc3ccccc3)Cc3nnnn3CC3CCCO3)c(=O)[nH]c2c1 (centres undefined)	1	-6	0	0	-3	-1	x	x
O=C(COC(=O)c1ccc([N+](=O)[O-])cc1)Nc1cccnc1Cl	1	-5	-4	2	-1	-2	x	x
O=C(O)c1ccccc1C(=O)Nc1ccc(Oc2cccc3ccccc23)cc1	-17	12	100*	4	-7	-11	46*	34
COc1ccc(-c2coc3cc(O)cc(O)c3c2=O)cc1	2	-15	-57	-22	-1	1	x	x
COC(=O)C1CN(Cc2ccc(OC)cc2)CCS(=O)(=O)N1Cc1cn(Cc2ccc(OC)cc2)nn1 (centres undefined)	x	x	20	x	x	-3	x	x
O=S(Cc1ccc(Br)cc1)Cc1nnc(SCc2ccc(Cl)cc2)n1-c1ccccc1 (centres undefined)	-3	22	45*	-7	-8	-7	2	28
OC(C1=CC(=Cc2ccncc2)c2ccccc21)c1ccncc1 (centres undefined)	-1	17	37*	-10	-2	-4	-6	-14
CCN(CC)C(=O)O[C@H]1CC[C@@]23CCCN2C(=O)CCC[C@H]3C1	x	x	-8	x	x	x	x	x
COc1cc(C=Nc2c(C)cc(C)cc2C)ccc1OC(C)=O	-1	-1	50*	4	-7	1	7	6
COc1cccc(-c2nnc(SCC(=O)NC3CCS(=O)(=O)C3)n2C)c1 (centres undefined)	0	1	-1	-1	-8	-2	x	x
N#C/C(C(=O)N1CCOCC1)=c1/s/c(=C\c2ccccn2)c(=O)n1-c1ccccc1	3	-3	-8	10	3	-2	x	x
Nc1nc(Nc2ccccc2)nc(NCc2ccco2)c1[N+](=O)[O-]	7	-4	-1	-14	-10	0	x	x
COc1ccc(NC(=O)c2cc([N+](=O)[O-])ccc2O)cc1	-14	43	69*	-40	-11	-8	39*	61*
CCOC(=O)c1cc(-c2ccc(C)cc2)n(CCC(=O)N2CCN(c3ccccn3)CC2)c1C	1	39	39*	32	-2	-1	-6	8
SMILES	GAA850 FXN act	Gli-Sufu block	COUP-TFII inh	H9c2 protect	GalR3 antagonist	SMARCA2 act	Gal4-VP16 ctr	COUP-TFII conf
N#Cc1cc(-c2ccccc2)[nH]c1-c1nccc2ccccc12	-1	9	50*	1	-5	-3	-4	13
CCOC(=O)c1ccc(-c2ccc(N3C(c4ccsc4)=Cc4ccc(F)cc4C3c3c[nH]c4ccc(C#N)cc34)cc2)cc1F (centres undefined)	x	x	56*	x	-7	-9	-5	0
COc1ccccc1N1CCN(C(=O)c2cc3c(C)nc4ccccc4c3o2)CC1	-3	46	42*	-5	-2	0	-4	12
COc1ccccc1CCn1cnc(-c2cccc(F)c2)c1CC(C)C	x	x	26	x	-8	-8	x	x
O=C(Nc1ccccc1F)c1ccncc1	0	3	-2	-12	-3	0	x	x
Cc1ccc(-c2noc(CCCC(=O)NC3CCCC3)n2)cc1	-4	1	48*	-17	-8	-9	16*	15
Oc1c(CNc2ccccc2)cc(COCc2ccccc2)c2cccnc12	-3	3	11	46	-9	-2	x	x
CCC(=O)N1CCN(c2ccc(NC(=O)c3cc4ccccc4o3)cc2Cl)CC1	-8	15	44*	53*	-3	-2	-16	36
C=CCNC(=S)N/N=C/c1ccc(C(F)(F)F)cc1	-2	-13	43*	-12	-4	-6	-3	28
Cc1ccc(C2=[N+]([O-])C3(CCCCC3=O)N(O)C2(C)C)cc1 (centres undefined)	-6	9	80*	2	-2	-9	-6	-7
c1ccc(-n2c(SCc3cccc4ccccc34)nnc2-c2ccccn2)cc1	x	x	11	x	x	-4	x	x
CNc1nc(-c2ccc(OC)cc2)c(-c2ccc(OC)cc2)s1	3	-4	41*	-6	-3	-2	-17	-13
CCNS(=O)(=O)c1ccc(CCC(=O)N2CCN(c3ccccc3)CC2)cc1	-1	8	43*	4	-6	-4	9	4
CCOC(=O)[C@]12CCCC=C1N(Cc1ccco1)C(=O)[C@H](CC(=O)NCCCCc1ccccc1)C2	x	x	0	x	-1	-6	x	x
